# Screening data from PubChem.
# Shown are actives, neighbours in structure and some others; about 9.2% of the full set was active somewhere.
# NPC1 promoter act = activates the NPC1 promoter | Huh7 NPC1 promoter luciferase reporter, 24 h | Potency, µM (highest dose often 9.22 µM), most hits filed as activators | 320,000 compounds, 2.4% hits; also: nearly all actives have a fitted effect of over 60% in size
#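 Luminescence read-out of NPC1 promoter-driven luciferase in stably transfected Huh7 cells; compounds delivered in DMSO and left 24 h at 37C, 5% CO2, qHTS titration format.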
# ELG1 repair inh = inhibitors of ELG1-dependent DNA repair in HEK293T cells. HEK293T ELG1-luciferase reporter, luminescence, 16 h; DNA damage induced by 5-fluorouridine. Potency, µM (titrated, usually from 46.1 µM), actives largely listed as inhibitors. 330,000 compounds, 2.3% hits. AID 504467; also: nearly all actives have a fitted effect of over 55% in size
#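 HEK293T cells expressing luciferase-tagged ELG1 (2,000/well) received 5-Fluorouridine plus compound or DMSO for 16 hr at 37 °C. Luciferase was read by ONE-Glo luminescence after 30 min at room temperature.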
# FLuc counter = inhibits or activates purified firefly luciferase, miR-21 counter-screen | 360,000 compounds, 6.9% hits | AID 588342 | purified FLuc, Km substrates, luminescence inhibition | P08659 | Potency, µM (titrated, usually from 57.5 µM), most hits filed as inhibitors; also: nearly all actives have a fitted effect of over 55% in size
# Target sequence (P08659 whole entry, looked up): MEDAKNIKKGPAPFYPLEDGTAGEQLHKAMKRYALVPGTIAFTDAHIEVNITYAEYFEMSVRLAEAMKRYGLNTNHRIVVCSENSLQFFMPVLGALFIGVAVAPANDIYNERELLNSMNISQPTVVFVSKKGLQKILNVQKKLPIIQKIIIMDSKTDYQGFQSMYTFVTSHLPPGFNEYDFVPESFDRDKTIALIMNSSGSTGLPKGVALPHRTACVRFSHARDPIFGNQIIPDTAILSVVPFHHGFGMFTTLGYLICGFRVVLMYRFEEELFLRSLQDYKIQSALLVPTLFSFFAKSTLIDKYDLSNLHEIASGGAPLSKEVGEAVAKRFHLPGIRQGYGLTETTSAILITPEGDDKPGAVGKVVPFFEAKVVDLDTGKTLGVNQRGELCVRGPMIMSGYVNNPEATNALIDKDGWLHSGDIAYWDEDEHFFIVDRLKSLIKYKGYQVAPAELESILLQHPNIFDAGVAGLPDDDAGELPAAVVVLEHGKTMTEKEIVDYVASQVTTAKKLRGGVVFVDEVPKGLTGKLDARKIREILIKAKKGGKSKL
#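 Purified P. pyralis luciferase, 10 nM final, with Km-level 10 uM D-luciferin and 10 uM ATP in 50 mM Tris acetate pH 7.5, 10 mM Mg acetate, 0.01% Tween-20, 0.05% BSA; 6-point qHTS titration about 60 µM downward; luminescence read.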
# Rab9 prom act = Rab9 promoter activation. 320,000 compounds, 2.8% hits. Huh7 Rab9 promoter-luciferase reporter, luminescence, 24 h. Potency, µM (top dose mostly 9.22 µM), hits mostly activators. AID 485297; also: nearly all actives have a fitted effect of over 60% in size
#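 Huh7 reporter line, Rab9 promoter upstream of luciferase. Compound exposure 24 h at 37 °C in reduced-serum medium with 10% FBS. Read-out: luminescence.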
# ELG1 genotox = inducers of genotoxicity in HEK293T ELG1-luciferase cells; HEK293T ELG1-luciferase reporter, luminescence, 16 h; Potency, µM (titrated, usually from 46 µM), usual class: activators; 330,000 compounds, 1.3% hits; AID 504466; also: nearly all actives have a fitted effect of over 60% in size
#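 Genotoxic stress is detected as increased luminescence from luciferase-tagged ELG1 in HEK293T cells, measured with ONE-Glo after a 16 hr treatment at 37 °C.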
# SMN2 splice enh = SMN2 splice variant enhancement | HEK293 SMN2-luciferase splicing reporter, luminescence, 30-36 h | Potency, µM (series often up to 46.1 µM), hits mostly activators | 210,000 compounds, 2.8% hits | AID 1458; also: nearly all actives have a fitted effect of over 55% in size
#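 qHTS luciferase splicing reporter: luminescence rises when SMN2 exon 7 is included in transfected HEK293 cells. Compound exposure lasted 30-36 h at 37C, with 4.5 mM final sodium butyrate as control, followed by a ONE-Glo read.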
# Hits are given with their value; i = inactive; ? = inconclusive; nt = no result shown. Calls follow the shape of the dose curve; as a rule, active = well fitted curve in the direction sought with a large enough effect; inconclusive = small, poorly fitted or top-dose-only effect, or another doubt; inactive = no such curve, though single readings can be large; an effect the other way counts as inactive or inconclusive.
SMILES,NPC1 promoter act,ELG1 repair inh,FLuc counter,Rab9 prom act,ELG1 genotox,SMN2 splice enh
CC(C)N(C(=O)[C@H]1C[C@H](CC(=O)NCCN2CCOCC2)C(=O)N2CCc3c([nH]c4cc(CCC(=O)N(C)C)ccc34)[C@]12C)C(C)C,nt,?,nt,nt,i,nt
Cc1cc(C(=O)OCC(=O)NCc2ccco2)c(C)n1-c1ccc(F)cc1,i,i,i,i,i,i
Cn1nc(C(C)(C)C)cc1C(=O)O,i,i,i,i,i,i
Cc1ccc(C)n1-c1ccccc1N1CCCCC1,i,i,i,i,i,i
CN1CCN(CCCNC(=O)c2ccc3c(Cl)c4c(nc3c2)CCCC4)CC1,i,i,i,i,i,nt
O=C(COC(=O)Cn1cnc2ccccc21)Nc1ccc2c(c1)C(=O)c1ccccc1C2=O,?,?,?,?,11.6µM,i
Cc1ccccc1Cn1ccc(NC(=O)c2nn3cccnc3c2Cl)n1,i,?,17µM,i,i,i
C=CCOC(=O)c1ccc(N2CCN(c3ccccc3)CC2)nc1,i,?,17µM,i,i,nt
Cc1ccc(C(=O)N2CCN(c3ccccc3)CC2)cc1NC(=O)c1nsc2ccccc12,nt,nt,i,nt,nt,nt
COc1ccc(-c2cc(C(=O)Nc3ccc(C(N)=O)cc3)c3ccccc3n2)cc1,?,?,0.76µM,?,i,nt
COC(=O)C1CCN(C(=O)c2ccc3nccnc3c2)CC1,i,i,i,i,i,nt
Cc1c(C)c2cccnc2c2ncccc12,i,?,?,i,i,nt
Cc1ccc(C(=O)O/N=C/c2c(Cl)n(C)c3ccccc23)cc1,i,i,2.7µM,i,i,?
Cc1c(/C(O)=C2\C(=O)C(=O)N(CCN(C)C)C2c2ccco2)cnn1-c1ccccc1 (stereo unspecified),?,?,27µM,?,9.2µM,i
NC(=O)c1nsc(C(=O)N(Cc2ccco2)C(C(=O)NCc2ccc(F)cc2)c2ccc(O)cc2)c1N (stereo unspecified),i,11.6µM,i,i,i,nt
COc1ccc(CCNC(=O)c2c(C)nc3ccccn23)cc1,i,?,i,i,i,nt
CC(=O)N1CCCN(C(=O)c2ccc3nc(Cc4cccc(Cl)c4)oc3c2)CC1,i,?,i,i,i,nt
COc1ccc(/C(N)=N/OC(=O)c2ccc(Br)o2)cc1,?,?,6.01µM,?,?,nt
Cc1cc(Cl)c2oc(C(=O)NCCC3CCCCO3)c(C)c2c1 (stereo unspecified),?,?,21µM,?,?,nt
Cc1onc(-c2ccccc2)c1CNC(=O)Nc1ccccc1,i,?,i,i,i,nt
CCOC(=O)C1(Cc2ccccc2C)CCCN(C(=O)c2ccc3nccnc3c2)C1 (stereo unspecified),i,23.1µM,i,i,i,nt
Cc1cc(=O)oc2cc(NC(=O)c3cc(F)ccc3F)ccc12,?,?,i,2.5µM,?,nt
COc1cc(OC)cc(C(=O)Nc2cccc3cccnc23)c1,i,i,?,i,i,nt
CC(C)c1ccc(/C=C2\SC(=S)N(CCC(=O)NCCCn3ccnc3)C2=O)cc1,i,?,2.4µM,i,i,nt
N#Cc1c(N)nc2c(c1-c1cccnc1)CCCCC2,i,13µM,i,i,i,i
SMILES,NPC1 promoter act,ELG1 repair inh,FLuc counter,Rab9 prom act,ELG1 genotox,SMN2 splice enh
O=C(COc1ccccc1N1C(=O)c2ccccc2C1=O)c1ccc(Cl)cc1,i,?,i,i,18µM,i
C=CCn1cccc(C(=O)Nc2cc(OC)c(OC)c(OC)c2)c1=O,i,i,i,i,i,i
CC(=O)c1cccc(NC(=O)N2CCCc3ccccc32)c1,i,?,?,i,i,i
Cc1cc(=O)n2[nH]c(N)c(N=Nc3ccccc3F)c2n1,i,i,?,i,i,i
O=C(O)c1cc(-c2c[nH]c3ccccc23)nc2ccc3ccccc3c12,i,?,1.2µM,i,i,i
O=C(Nc1ccc(F)c(F)c1)c1ccccc1,?,?,?,?,20.6µM,nt
